Experimental findings from the supplement of paper PMC9694430 are described below.

In one test the test system is LOC_OS02G07810-cb001. Nature of the test: thermal shift delta Tm vs DMSO control; higher = stronger stabilization (binding). To be noted: 12.5 µM; protein concentration 2 µM. The procedure, abridged: (§1)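 Purified, E. coli-expressed rice kinase domain constructs were tested by differential scanning fluorimetry in 96-well plates: 19.5 μl of 2 μM kinase in 100 mM potassium phosphate pH 7.5, 150 mM NaCl, 10% glycerol, 5 × SYPRO Orange, plus compound in DMSO. Fluorescence was read from 25°C to 95°C at 0.05°C/s. Melting temperatures came from Boltzmann fits, and the shift is the triplicate mean relative to protein with DMSO alone.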
`COCCNCc1ccc(-c2cc3nccc(Oc4ccc(NC(=O)C5(C(=O)Nc6ccc(F)cc6)CC5)cc4F)c3s2)nc1` [Sitravatinib (MGCD516)]: the “thermal shift delta Tm” value is 0.47 °C.
For the compound `COCC(=O)NC/C=C/c1ccc2ncnc(Nc3ccc(Oc4ccc(C)nc4)c(C)c3)c2c1`, the “thermal shift delta Tm” value came to 0.15 °C.
On the same count and under the same terms, then `O=C(NOC[C@H](O)CO)c1ccc(F)c(F)c1Nc1ccc(I)cc1F`, with 1.39 °C; and `Cc1cc(Nc2cc(N3CCN(C)CC3)nc(/C=C/c3ccccc3)n2)n[nH]1`, with 0.72 °C.
In the case of `Nc1nc(N)c2nc(-c3cccc(O)c3)c(-c3cccc(O)c3)nc2n1`, the “thermal shift delta Tm” value came out at 1.52 °C.
As to `Cc1nc(Nc2ncc(C(=O)Nc3c(C)cccc3Cl)s2)cc(N2CCN(CCO)CC2)n1` [Dasatinib], the “thermal shift delta Tm” value was 0.58 °C.
Still for that read-out and setting: then `O=C(c1ccc(Nc2nccc(-c3cc4ccccc4s3)n2)cc1)N1CCC(N2CCCC2)CC1` [IKK-16 (IKK Inhibitor VII)], with 0 °C.
The same measure, in the same setting: the same measure for `CC(C)CC(=O)Nc1n[nH]c2c1CN(C(=O)C1CCN(C)CC1)C2(C)C`: 1.09 °C; for `COc1cc2c(Oc3ccc(NC(=O)C4(C(=O)Nc5ccc(F)cc5)CC4)cc3F)ccnc2cc1OCCCN1CCOCC1`: 1.74 °C.
The same measure, in the same setting: then `OCCn1cc(-c2cnc3nnn(Cc4ccc5ncccc5c4)c3n2)cn1`, with 0.2 °C; and `CC(C)(C)c1nc(-c2ccc(NC(=O)Nc3cccc(C(F)(F)F)c3)c3ccccc23)c2c(N)nccn12` [kira6], with 0.03 °C; and `COc1ccc(-c2ccc3ncc4c(c3c2)n(-c2ccc(N3CCNCC3)c(C(F)(F)F)c2)c(=O)n4C)cn1`, with 1.67 °C.
For the compound `FC(F)(F)c1ccc(CNc2ccc(Cc3c[nH]c4ncc(Cl)cc34)cn2)cn1` [Pexidartinib (PLX3397)], the “thermal shift delta Tm” value stood at 1.03 °C.
Still for that read-out and setting: the same measure for `Cc1nc(NC(=O)N2CCC[C@H]2C(N)=O)sc1-c1ccnc(C(C)(C)C(F)(F)F)c1` [Alpelisib (BYL719)]: 0.62 °C; for `O=C(NCCO)c1cccc(-c2cc(Nc3ccc(OC(F)(F)F)cc3)ncn2)c1`: 0.33 °C; for `C[C@@H](Nc1cc(F)cc(F)c1)c1cc(C(=O)N(C)C)cc2c(=O)cc(N3CCOCC3)oc12`: 0.6 °C.
On the same count and under the same terms, then `C[C@@H]1COCCN1c1cc(=O)n2c(n1)N(Cc1cncc(Cl)c1)[C@H](C(F)(F)F)CC2`, with 0.77 °C; and `CNc1nc(-c2ccc3c(N)n[nH]c3c2)cc(N2C[C@@H](C(=O)NC3CCCCC3)CC[C@H]2C)n1`, with 1.63 °C.
With `COc1cc(N2CCC(N(C)C)CC2)ccc1Nc1ncc(Cl)c(Nc2ccccc2P(C)(C)=O)n1`, the “thermal shift delta Tm” value was determined as 0.65 °C.
Still for that read-out and setting: the same measure for `CN1CCN(c2ccc3nc(-c4c(N)c5c(F)cccc5[nH]c4=O)[nH]c3c2)CC1` [Dovitinib (TKI258) Lactate]: 0.88 °C; for `N#C/C(=C(/N)Sc1ccc(N)cc1)c1ccccc1C(F)(F)F`: 0.12 °C.
Still for that read-out and setting: the same measure for `Cc1c(C(=O)N2CCOc3ccc(-c4ccc(N)nc4)cc3C2)ccc(S(C)(=O)=O)c1F`: -0.03 °C.
The same measure, in the same setting: the same measure for `CCOc1cc2ncc(C#N)c(Nc3ccc(F)c(Cl)c3)c2cc1NC(=O)/C=C/CN(C)C` [Pelitinib (EKB-569)]: 0.84 °C; for `Oc1ccc(Nc2nc(-c3ccc(Cl)cc3)cs2)cc1`: 0.81 °C; for `O=C(Nc1ccccc1C(=O)NC1CCCCNC1=O)c1cc2ccccc2s1` (centres undefined): 0.51 °C.
For the compound `CC(C)c1c2cc(-c3ccnc(NC4CCC(NC5CCOCC5)CC4)n3)ccc2nn1C` (centres undefined), the “thermal shift delta Tm” value worked out at 0.41 °C.
In the case of `NCC(=O)Nc1ccc(-n2nc(C(F)(F)F)cc2-c2ccc3c(ccc4ccccc43)c2)cc1`, the “thermal shift delta Tm” value came out at 0.25 °C.
For `Cc1cc(NC(=O)c2cccc(NC(=O)/C=C/CN(C)C)c2)ccc1Nc1nccc(-c2cccnc2)n1`, the “thermal shift delta Tm” value turned out to be 1.46 °C.
As for `N#Cc1ccc2ncnc(NCCc3ccccc3)c2c1` [Senexin A], the “thermal shift delta Tm” value was -0.71 °C.
With `CCOc1cn(-c2ccc(F)cc2C)nc1C(=O)Nc1ccc(Oc2ccnc3cc(OC)c(OC)cc23)c(F)c1`, the “thermal shift delta Tm” value amounted to 0.56 °C.
Consider `Fc1ccc2[nH]ccc2c1-c1nc(N2CCOCC2)c2sc(CN3CCN(CC4CC4)CC3)cc2n1`, for which the “thermal shift delta Tm” value was 0.15 °C.
As to `COc1cccc2cc(-c3nc([C@H]4CC[C@H](C(=O)O)CC4)n4ncnc(N)c34)[nH]c12`, the “thermal shift delta Tm” value stood at 1.58 °C.
For `N#Cc1cnc(Nc2cc(NC[C@H]3CNCCO3)c(C(F)(F)F)cn2)cn1`, the “thermal shift delta Tm” value was 0.2 °C.
`O=C(NOCCO)c1ccc2cncn2c1Nc1ccc(I)cc1F`: the “thermal shift delta Tm” value was found to be 1.14 °C.
The same measure, in the same setting: then `COc1cc2c(Nc3ccc(NC(=O)c4ccccc4)cc3)ncnc2cc1OCCCN1CCOCC1`, with 1.37 °C; and `NC(=O)Nc1cc(-c2cccc(F)c2)sc1C(=O)N[C@H]1CCCNC1`, with 1.56 °C.
Take `CNC(=O)c1ccc(-c2cnc3ncc(Cc4ccc5ncccc5c4)n3n2)cc1F`: the “thermal shift delta Tm” value worked out at 0.83 °C.

A further test relates to LOC_OS02G08530-cb003. The description is as above. Conditions: 12.5 µM; protein concentration 2 µM. Summed up:
as §1
`COCCNCc1ccc(-c2cc3nccc(Oc4ccc(NC(=O)C5(C(=O)Nc6ccc(F)cc6)CC5)cc4F)c3s2)nc1` [Sitravatinib (MGCD516)]: the “thermal shift delta Tm” value turned out to be 2.12 °C.
On the same count and under the same terms, the same measure for `COCC(=O)NC/C=C/c1ccc2ncnc(Nc3ccc(Oc4ccc(C)nc4)c(C)c3)c2c1`: 0.52 °C; for `O=C(NOC[C@H](O)CO)c1ccc(F)c(F)c1Nc1ccc(I)cc1F`: 1.15 °C; for `Cc1cc(Nc2cc(N3CCN(C)CC3)nc(/C=C/c3ccccc3)n2)n[nH]1`: 2.41 °C.
The same measure, in the same setting: the same measure for `Nc1nc(N)c2nc(-c3cccc(O)c3)c(-c3cccc(O)c3)nc2n1`: 0.91 °C; for `Cc1nc(Nc2ncc(C(=O)Nc3c(C)cccc3Cl)s2)cc(N2CCN(CCO)CC2)n1` [Dasatinib]: 0.93 °C; for `O=C(c1ccc(Nc2nccc(-c3cc4ccccc4s3)n2)cc1)N1CCC(N2CCCC2)CC1` [IKK-16 (IKK Inhibitor VII)]: 2.32 °C.
The same measure, in the same setting: the same measure for `CC(C)CC(=O)Nc1n[nH]c2c1CN(C(=O)C1CCN(C)CC1)C2(C)C`: 0.95 °C; for `COc1cc2c(Oc3ccc(NC(=O)C4(C(=O)Nc5ccc(F)cc5)CC4)cc3F)ccnc2cc1OCCCN1CCOCC1`: 1.31 °C; for `OCCn1cc(-c2cnc3nnn(Cc4ccc5ncccc5c4)c3n2)cn1`: 0.45 °C.
As to `CC(C)(C)c1nc(-c2ccc(NC(=O)Nc3cccc(C(F)(F)F)c3)c3ccccc23)c2c(N)nccn12` [kira6], the “thermal shift delta Tm” value worked out at 2.22 °C.
With `COc1ccc(-c2ccc3ncc4c(c3c2)n(-c2ccc(N3CCNCC3)c(C(F)(F)F)c2)c(=O)n4C)cn1`, the “thermal shift delta Tm” value turned out to be 2.04 °C.
On the same count and under the same terms, the same measure for `FC(F)(F)c1ccc(CNc2ccc(Cc3c[nH]c4ncc(Cl)cc34)cn2)cn1` [Pexidartinib (PLX3397)]: 3.22 °C.
Same read-out and setting: then `Cc1nc(NC(=O)N2CCC[C@H]2C(N)=O)sc1-c1ccnc(C(C)(C)C(F)(F)F)c1` [Alpelisib (BYL719)], with -0.09 °C; and `O=C(NCCO)c1cccc(-c2cc(Nc3ccc(OC(F)(F)F)cc3)ncn2)c1`, with 0.44 °C.
On the same count and under the same terms, then `C[C@@H](Nc1cc(F)cc(F)c1)c1cc(C(=O)N(C)C)cc2c(=O)cc(N3CCOCC3)oc12`, with 0.37 °C; and `C[C@@H]1COCCN1c1cc(=O)n2c(n1)N(Cc1cncc(Cl)c1)[C@H](C(F)(F)F)CC2`, with 0.7 °C; and `CNc1nc(-c2ccc3c(N)n[nH]c3c2)cc(N2C[C@@H](C(=O)NC3CCCCC3)CC[C@H]2C)n1`, with 1.27 °C.
On to `COc1cc(N2CCC(N(C)C)CC2)ccc1Nc1ncc(Cl)c(Nc2ccccc2P(C)(C)=O)n1`, for which the “thermal shift delta Tm” value was 5.8 °C.
Regarding `CN1CCN(c2ccc3nc(-c4c(N)c5c(F)cccc5[nH]c4=O)[nH]c3c2)CC1` [Dovitinib (TKI258) Lactate], the “thermal shift delta Tm” value was found to be 4.27 °C.
Turning to `N#C/C(=C(/N)Sc1ccc(N)cc1)c1ccccc1C(F)(F)F`, the “thermal shift delta Tm” value worked out at 0.32 °C.
On the same count and under the same terms, then `Cc1c(C(=O)N2CCOc3ccc(-c4ccc(N)nc4)cc3C2)ccc(S(C)(=O)=O)c1F`, with 0.91 °C.
Still for that read-out and setting: the same measure for `CCOc1cc2ncc(C#N)c(Nc3ccc(F)c(Cl)c3)c2cc1NC(=O)/C=C/CN(C)C` [Pelitinib (EKB-569)]: 0.59 °C.
Same read-out and setting: the same measure for `Oc1ccc(Nc2nc(-c3ccc(Cl)cc3)cs2)cc1`: -0.94 °C.
For `O=C(Nc1ccccc1C(=O)NC1CCCCNC1=O)c1cc2ccccc2s1` (centres undefined), the “thermal shift delta Tm” value came out at 0.19 °C.
Consider `CC(C)c1c2cc(-c3ccnc(NC4CCC(NC5CCOCC5)CC4)n3)ccc2nn1C` (centres undefined), for which the “thermal shift delta Tm” value is 1.38 °C.
The same measure, in the same setting: then `NCC(=O)Nc1ccc(-n2nc(C(F)(F)F)cc2-c2ccc3c(ccc4ccccc43)c2)cc1`, with 0.42 °C; and `Cc1cc(NC(=O)c2cccc(NC(=O)/C=C/CN(C)C)c2)ccc1Nc1nccc(-c2cccnc2)n1`, with 1.8 °C; and `N#Cc1ccc2ncnc(NCCc3ccccc3)c2c1` [Senexin A], with 2.47 °C.
On the same count and under the same terms, the same measure for `CCOc1cn(-c2ccc(F)cc2C)nc1C(=O)Nc1ccc(Oc2ccnc3cc(OC)c(OC)cc23)c(F)c1`: 1.15 °C.
For `Fc1ccc2[nH]ccc2c1-c1nc(N2CCOCC2)c2sc(CN3CCN(CC4CC4)CC3)cc2n1`, the “thermal shift delta Tm” value was determined as 0.45 °C.
Same read-out and setting: then `COc1cccc2cc(-c3nc([C@H]4CC[C@H](C(=O)O)CC4)n4ncnc(N)c34)[nH]c12`, with 1.17 °C; and `N#Cc1cnc(Nc2cc(NC[C@H]3CNCCO3)c(C(F)(F)F)cn2)cn1`, with 0.87 °C; and `O=C(NOCCO)c1ccc2cncn2c1Nc1ccc(I)cc1F`, with 0.47 °C.
The same measure, in the same setting: then `COc1cc2c(Nc3ccc(NC(=O)c4ccccc4)cc3)ncnc2cc1OCCCN1CCOCC1`, with 0.66 °C; and `NC(=O)Nc1cc(-c2cccc(F)c2)sc1C(=O)N[C@H]1CCCNC1`, with 5.46 °C.
Still for that read-out and setting: then `CNC(=O)c1ccc(-c2cnc3ncc(Cc4ccc5ncccc5c4)n3n2)cc1F`, with 0.3 °C.
